A number with no mark means an inactive call. The source made the active and inactive calls.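 Rule for the calls: active = z-score of at least 1.8 in each of two replicates, scored against plate mean and spread of sample wells; inactive = the rest.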
Test: viability rescue of complex I mutant cybrids, primary screen, cell-based, galactose medium, ATP luminescence (AID 1645843);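 note: positive z means more ATP and so rescue of galactose-driven cybrid death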
Details: complex I mutant cybrid cells, 72 h, active compounds read high
`CN(C)Cc1cn(C2CCN(C(=O)C3CCCCCC3)CC2)nn1` showed a z-score of -0.49. For `CC1(C)CC(CC(=O)N2CCC(n3cc(C(C)(C)O)nn3)CC2)CC(C)(C)N1`, the z-score was -0.57. For `CCCC(C)N(CC)C(=O)c1ccc(C#CC(C)(C)O)o1` (centres undefined), the z-score was -0.525. For `NC(=O)NCc1cn(CC2CCN(C(=O)C3CCCCCC3)CC2)nn1`, the z-score was -0.565. Compound `C=C1C2(C(=O)N3CCCC(C(=O)N4CCOCC4)C3)CCC(C2)C1(C)C` (centres undefined) has a z-score of -0.555. In the case of `Cc1nn(C)c(C)c1-c1ccnc(NCc2cnc3ccccn23)n1`, the z-score is reported as -0.925. In the case of `Cc1sc2ccccc2c1-c1ccn(CC(=O)Nc2ccnn2C(C)C)n1`, the z-score is reported as -0.855. For `Cc1cnc(CN(C)Cc2ccc(-c3nc(C(F)(F)F)c(C)c(=O)[nH]3)cc2)[nH]1`, the z-score was -0.58. In the case of `COC(=O)c1nn(CC(=O)Nc2cnn(C)n2)c2ccccc12`, the z-score is reported as 1.92. For `COc1cc(Cl)ccc1C(=O)N1CCC(Cn2cc(C3CC3)nn2)CC1`, the z-score was -0.63. Work on `CC(Oc1ccc2c(c1)OCO2)C(=O)N1CCCCC1CCN1CCCC1=O` (centres undefined) yielded a z-score of 1.73. For `CCCC(CCC)C(=O)N1CCC(n2cc(C(C)O)nn2)CC1` (centres undefined), the z-score was -0.47. In the case of `Cc1ccccc1-c1cccc(C(=O)c2nccn2C)c1`, the z-score is reported as -0.54. Compound `CCC1(CC)CC1C(=O)N1CCCCC1CCn1ccnc1C` (centres undefined) has a z-score of -0.475. For `c1ccc(CC2CCN(C3CCSC3)CC2)cc1` (centres undefined), the z-score was -0.3. For `CC(C)CCC(C)N[C@H](CO)Cc1ccccc1` (some centres undefined), the z-score was -0.5. In the case of `CCCn1cnc(NC(=O)NC2CCN(Cc3ccccc3)CC2)n1`, the z-score is reported as 0.58. `COc1nccnc1-c1cccc(-n2cccn2)c1` gave a z-score of -0.545. For `Cc1cc(C)n(CC(C)n2cnc3sc4c(c3c2=O)CCCCC4)n1` (centres undefined), the z-score was 2.45 (active). `Cc1cc(CN(C)Cc2ccc(-c3nc(C)c(C)c(=O)[nH]3)cc2)ccn1` showed a z-score of -0.52. For `OC[C@@H](Cc1ccccc1)NC1CCCCCC1`, the z-score was -0.55. `COc1ccccc1N1CCN(C(=O)Nc2n[nH]c(Cc3ccccc3)n2)CC1` showed a z-score of -0.935. With `CCCN1CCC(NCC(CC)(CC)CCC#N)CC1` the z-score was -0.565. `COc1cccc(CC(=O)NCc2ccsc2)c1` showed a z-score of -0.32. Work on `COC(=O)CN1CCN(c2cc(OC)ncn2)CC1=O` yielded a z-score of -0.535. `C1=CCC(CN2CCC(N3CCCC3)CC2)CC1` (centres undefined) gave a z-score of -0.58. Compound `Cc1nn(C)cc1-c1ccnc(NC(CC(C)(C)C)c2cccnc2)n1` (centres undefined) has a z-score of 1.75. Work on `Cc1cc(C)n(CC(C)n2cnc3cccc(C)c3c2=O)n1` (centres undefined) yielded a z-score of 0.34. `CC(=O)c1cc(CC(=O)NCc2cc(F)c(F)cc2F)cs1` gave a z-score of -0.01. `CC(CCCC(C)(C)O)CCNCC1(CO)CCC1` (centres undefined) showed a z-score of -0.48. Work on `Cc1cccc2c(=O)n(Cc3ccc(Cl)s3)cnc12` yielded a z-score of 0.23. In the case of `CCC(CC)(CCC#N)CNCC1(N2CCOCC2)CCCC1`, the z-score is reported as -0.575. `COc1cc(-c2cccc(C)c2C)nc(N)n1` showed a z-score of -0.335. `Cc1cc(CN2CCN(C)C(CCO)C2)c2cccc(C)c2n1` (centres undefined) showed a z-score of -0.035. Work on `CN(C)C(=O)c1cccnc1-c1ccc2ncccc2c1` yielded a z-score of -0.545. Compound `CCn1ncc(NC(=O)Cn2cc(C)c(-c3ccc(Cl)s3)n2)n1` has a z-score of -0.01. In the case of `COc1ccc(OC)c(-c2ccc3nc(C)ccc3c2)c1`, the z-score is reported as -1.14. With `Cc1ccc2c(C(=O)N3CCCCC3C)cc(-c3cnn(C(C)C)c3)nc2c1` (centres undefined) the z-score was -0.16. Work on `CCN(CC)C(CNCc1ccc(OC)c(F)c1)c1ccco1` (centres undefined) yielded a z-score of -0.84.

Source: PubChem BioAssay
